Assay results: PubChem BioAssay (NCATS)
“And” between values parts separate entries of the source, which are not always exact repeats. Equal entries are not always repeated. Inconclusive results are not listed. The source made the active and inactive calls. Unless noted, calls come from the whole dose curve; as a rule, active = well fitted curve in the direction sought with a large enough effect; inconclusive = small, poorly fitted or top-dose-only effect, or another doubt; inactive = no such curve, though single readings can be large; an effect the other way counts as inactive or inconclusive.

Assays:
[1] = target: Lysosomal acid glucosylceramidase (Homo sapiens) (UniProt P04062); test: Glucocerebrosidase-p2 (AID 348; in the data active = potency below about 10 µM; note: potency is the fitted concentration of half-maximal effect); details: purified GBA, blue fluorogenic substrate, 40 min
Summary of the method: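 Normal human glucocerebrosidase (0.2 nM) with blue fluorogenic substrate (80 uM final) in citrate/phosphate pH 5.9 with 10mM sodium taurocholate, 0.01% tween-20; 40 min RT, NaOH/glycine stop; fluorescence Ex 365/Em 440; AC50 from a titration from 0.6 nM upwards.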

[2] = AP1 Signaling Pathway (AID 357; active = well fitted curve in either direction with a large enough effect, not every such curve was filed as active;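 note: ME-180 reporter cells stimulated with EGF at its EC50 level; % is set by controls: 0 for no effect and ±100 for the full control effect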); details: ME-180 AP-1-bla reporter, EGF-induced, beta-lactamase ratio, 5 h
Summary of the method: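 Titration-series screen for positive or negative modulators of EC50 EGF-induced signaling in ME-180 cells carrying an AP-1-driven beta-lactamase reporter. After 5 hours at 37 degrees Celsius, CCF4 460nm/530nm emission ratio gave %Activity; AC50 values derived.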

[3] = NFAT Signaling Pathway (AID 444; active = well fitted curve in either direction with a large enough effect, not every such curve was filed as active;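 note: carbachol stimulus at about its EC50 of 1 µM final; % is set by controls: 0 for no effect and ±100 for the full control effect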); details: Jurkat NFAT-bla M1, carbachol, beta-lactamase ratio, 5 h
Summary of the method: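 Read-out: CCF4 FRET ratio (460 nm/530 nm) after 1 h RT dye loading, used for %activity and AC50 from titration series. Cells: Jurkat NFAT-β-lactamase/M1 line, treated with compound plus 1 uM carbachol for 5 h, 37 °C.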

[4] = Stat Signaling Pathway (AID 446; active = well fitted curve in either direction with a large enough effect, not every such curve was filed as active;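 note: ME-180 cervical cancer cells given 40 pM IL-6 alongside compound; SIE-controlled beta-lactamase reporter measured as 460/530 nm FRET emission ratio; % is set by controls: 0 for no effect and ±100 for the full control effect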); details: ME-180 (cervical carcinoma) SIE beta-lactamase reporter, IL-6 stimulated, 5 h
Summary of the method: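 FRET read-out (405 nm excitation, 460/530 nm emission) of a beta-lactamase reporter under a STAT-inducible element in ME-180 cervical carcinoma cells. Cells with compound receive 40 pM IL-6 for 5 h. Values are normalised to AC90 stimulation and AC90 JAK-inhibitor controls.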

[5] = target: Mitogen-activated protein kinase 10 (Mus musculus) (UniProt Q61831); test: JNK3 AlphaScreen Assay (AID 530; active = well fitted curve in either direction with a large enough effect, not every such curve was filed as active;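 note: kinase came from lysate of stimulated human HepG2 cells; signal reports phosphorylation of biotinylated GST-cJun 1-79 at Ser73 with 10 µM ATP; % is set by controls: 0 for no effect and ±100 for the full control effect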); details: JNK3 lysate, c-Jun phosphorylation; series mostly up to 57.1 µM
Summary of the method: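 Kinase buffer: 20 mM Tris-HCl pH 7.6, 10 mM MgCl2, 1 mM DTT, 0.1 mM Na3VO4, 0.01% Tween-20; ATP 10 uM. Substrate biotin-GST-cJun(1-79), enzyme from activated HepG2 lysates. Detection by Ser73 phospho-antibody AlphaScreen.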

[6] = target: 3',5'-cyclic-AMP phosphodiesterase 4B (Homo sapiens) (UniProt Q07343); test: qHTS Assay for Inhibitors of PDE-IV (AID 607; active = well fitted activation curve with a large enough effect in the main read-out, with a control signal flat, not every such curve was filed as active; note: % of control where 0% means no effect); details: HEK293 ACTOne CNG channel cells, membrane potential fluorescence; series mostly up to 22.9 µM
Summary of the method: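 Cell-based read-out of cAMP via a modified cyclic nucleotide-gated channel and membrane potential dye (535/590 nm) in HEK293 cells expressing PDE4 endogenously. Compounds tested up to 22.9 uM final; 100 uM RO 20-1724 reference.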

[7] = qHTS Assay for Lipid Storage Modulators (AID 1519; calls by dose curve); details: Drosophila S3 cells, BODIPY lipid droplet/cell ratio, laser cytometry, cells loaded with oleic acid
Summary of the method: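 Cells seeded at 5,000 per well were treated with compounds over a concentration series and loaded with oleic acid (400 uM, as added). Lipid droplet fluorescence (488 nm excitation, 500-530 nm channel) was read by laser-scanning cytometry and normalized to 20 uM Triacsin C.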

[8] = target: ATP-dependent 6-phosphofructokinase (Trypanosoma brucei brucei) (UniProt O15648); test: qHTS Assay to Find Inhibitors of T. brucei phosphofructokinase: hit validation (AID 492961); details: T. brucei PFK, ADP-Glo luminescence; series mostly up to 51.4 µM
Summary of the method: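 In this biochemical qHTS validation, titrated compounds were tested against 1.25 nM PFK with 0.1 mM ATP and 0.5 mM F6P. Percent activity came from controls lacking or containing enzyme.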

[9] = target: Ubiquitin carboxyl-terminal hydrolase 1 (Homo sapiens) (UniProt O94782); test: Inhibitors of USP1/UAF1: Pilot qHTS (AID 504865); details: purified USP1/UAF1, Ub-rhodamine cleavage fluorescence; series mostly up to 114 µM;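 note: rhodamine fluorescence freed from ubiquitin-rhodamine substrate followed over time; top concentration of the series differs between compounds; % is set by controls: 0 for no effect and ±100 for the full control effect; nearly all actives have a fitted effect of over 35% in size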
Summary of the method: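 Deubiquitinase activity followed as kinetic rhodamine fluorescence release from 150 nM Ub-Rho. 1 nM USP1/UAF1 with compound, after 15 min room-temperature preincubation, in HEPES pH 7.8 buffer containing TCEP, EDTA, BSA and Tween-20.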

[10] = target: DNA dC->dU-editing enzyme APOBEC-3G (Homo sapiens) (UniProt Q9HC16); test: qHTS for inhibitors of Vif-A3G interactions: Validation (AID 588379); details: Vif-A3G protein interaction assay; series mostly up to 46.1 µM; note: 0% is about no effect
Summary of the method: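 Yellow fluorescence (Ex 488, Em 500-530) of Vif-coexpressing HeLa A3G-eYFP cells, scanned by Acumen cytometer, reports blocked A3G degradation. Cells plated at 700/well overnight at 37 deg C before compound addition, then a further overnight compound incubation at 37 deg C.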

[11] = target: Luciferin 4-monooxygenase (Photinus pyralis) (UniProt P08659); test: Biochemical firefly luciferase enzyme assay for NPC (AID 624030);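 note: purified P. pyralis luciferase at 10 nM with luciferin and ATP substrate; 0% = DMSO and -100% = full luciferase inhibition by PTC124 control; nearly all actives have a fitted effect of over 70% in size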; details: purified P. pyralis luciferase, luminescence, 5 min; series mostly up to 58.6 µM
Summary of the method: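 Direct inhibition of firefly luciferase enzyme (10 nM final, 50 mM Tris Acetate) assessed by luminescence within 5 minutes. Percent activity scaled between DMSO and PTC124 positive control, with concentration-effect curves classified by fit quality and response.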

[12] = S16 Schwann cell viability assay (CellTiter-Glo assay) (AID 624031); details: S16 rat Schwann cells viability, 24 h; series mostly up to 57.5 µM;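 note: cellular ATP luminescence as a viability measure; plate controls were DMSO-treated cells for no effect and cell-free wells for full effect; nearly all actives have a fitted effect of over 70% in size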
Summary of the method: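 Native S16 Schwann cells (rat), serum-containing medium, overnight attachment then 24 h drug exposure at 37 °C/5% CO2. CellTiter-Glo ATP signal; normalized to cell-free and vehicle wells.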

[13] = S16 Schwann cell PMP22 intronic element firefly luciferase assay (AID 624032); details: S16 rat Schwann cells, PMP22 element FLuc, 24 h; series mostly up to 57.5 µM;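 note: plate controls were DMSO for no effect and PTC124 positive control mean for full effect; nearly all actives have a fitted effect of over 30% in size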
Summary of the method: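 Luciferase reporter of PMP22 intronic-element expression in stably transfected S16 rat Schwann cells, read by ONE-Glo luminescence after 24 h compound exposure at 37 C. Activity scaled between DMSO (0%) and positive-control PTC124; concentration-effect curves quality-classified.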

[14] = S16 Schwann cell PMP22 intronic element beta-lactamase assay (AID 624044; calls by dose curve;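 note: 0% = DMSO and -100% = potassium clavulanate positive control; nearly all actives have a fitted effect of over 15% in size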); details: S16 rat Schwann cells, PMP22 element beta-lactamase FRET, 24 h; series mostly up to 38.3 µM
Summary of the method: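 Beta-lactamase reporter under a PMP22 intronic regulatory element in stable S16 rat Schwann cells; 24 h compound exposure. 460 nm blue signal normalized between DMSO (0%) and potassium clavulanate, with 535 nm FRET tracking viability; curves classed by r2 and response.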

[15] = system: Zika virus NS2B-NS3 protease; test: Primary screen GU AMC qHTS for Zika virus inhibitors (AID 1347154); details: Zika NS2B-NS3 unlinked protease, AMC fluorogenic substrate; series mostly up to 54.1 µM;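 note: 0% = no-inhibitor control and -100% = no-enzyme control; nearly all actives have a fitted effect of over 70% in size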
Summary of the method: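 Fluorogenic AMC-substrate cleavage by noncovalent NS2B-NS3 protease complex (25 nM, pH 8.0 Tris buffer with Tween 20) followed for 15 minutes at room temperature (~20% conversion). Percent inhibition from ex340/em450 signal change, fitted by 4-parameter Hill equation.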

[16] = Primary qHTS for small molecule stabilizers of the endoplasmic reticulum resident proteome: Secreted ER Calcium Modulated Protein (SERCaMP) assay (AID 1508630); details: SH-SY5Y GLuc-SERCaMP (Gaussia luciferase released on ER calcium loss) secretion, thapsigargin, luminescence; series mostly up to 38.4 µM; note: % is set by controls: 0 for no effect and ±100 for the full control effect
Summary of the method: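 The SH-SY5Y reporter protocol was run at 3 concentrations up to 38.3 uM (primary) or 11 concentrations (follow-up): 16 h compound, 100 nM thapsigargin for 4 h, then extracellular luciferase luminescence.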

[17] = qHTS profiling for inhibitors of Plasmodium falciparum proliferation (AID 504749);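 note: 0% = DMSO vehicle and full inhibition = artemisinin control; nearly all actives have a fitted effect of over 60% in size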; details: P. falciparum in erythrocytes, SYBR Green DNA, 72 h, at 28.7 µM (top of the series)
Summary of the method: (§1)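 In a 72 h erythrocytic culture (37 C, humidified, 5% CO2) at 2.5% hematocrit and 0.3% starting parasitemia, compounds were tested; SYBR Green I in detergent lysis buffer stained parasite DNA overnight.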

[18] = system: 3D7; test: as above; details: P. falciparum in erythrocytes, SYBR Green DNA, 72 h; series mostly up to 28.7 µM
Summary of the method: as §1

[19] = system: 7G8; test: as above; details: P. falciparum in erythrocytes, SYBR Green DNA, 72 h; series mostly up to 28.7 µM
Summary of the method: as §1

[20] = system: AA1029; test: as above; details: P. falciparum in erythrocytes, SYBR Green DNA, 72 h; series mostly up to 28.7 µM
Summary of the method: as §1

[21] = system: AS120; test: as above; details: P. falciparum in erythrocytes, SYBR Green DNA, 72 h; series mostly up to 28.7 µM
Summary of the method: as §1

[22] = system: ATS189; test: as above; details: P. falciparum in erythrocytes, SYBR Green DNA, 72 h; series mostly up to 28.7 µM
Summary of the method: as §1

[23] = system: ATS95; test: as above; details: P. falciparum in erythrocytes, SYBR Green DNA, 72 h; series mostly up to 28.7 µM
Summary of the method: as §1

[24] = system: C2A; test: as above; details: P. falciparum in erythrocytes, SYBR Green DNA, 72 h; series mostly up to 28.7 µM
Summary of the method: as §1

[25] = system: CP185; test: as above; details: P. falciparum in erythrocytes, SYBR Green DNA, 72 h; series mostly up to 28.7 µM
Summary of the method: as §1

[26] = system: CP191; test: as above; details: P. falciparum in erythrocytes, SYBR Green DNA, 72 h; series mostly up to 28.7 µM
Summary of the method: as §1

[27] = system: CP192; test: as above; details: P. falciparum in erythrocytes, SYBR Green DNA, 72 h; series mostly up to 28.7 µM
Summary of the method: as §1

[28] = system: CP194; test: as above; details: P. falciparum in erythrocytes, SYBR Green DNA, 72 h; series mostly up to 28.7 µM
Summary of the method: as §1

[29] = system: CP201; test: as above; details: P. falciparum in erythrocytes, SYBR Green DNA, 72 h; series mostly up to 28.7 µM
Summary of the method: as §1

[30] = system: CP203; test: as above; details: P. falciparum in erythrocytes, SYBR Green DNA, 72 h; series mostly up to 28.7 µM
Summary of the method: as §1

[31] = system: CP211; test: as above; details: P. falciparum in erythrocytes, SYBR Green DNA, 72 h; series mostly up to 28.7 µM
Summary of the method: as §1

[32] = system: CP215; test: as above; details: P. falciparum in erythrocytes, SYBR Green DNA, 72 h; series mostly up to 28.7 µM
Summary of the method: as §1

[33] = system: CP217; test: as above; details: P. falciparum in erythrocytes, SYBR Green DNA, 72 h; series mostly up to 28.7 µM
Summary of the method: as §1

[34] = system: CP237; test: as above; details: P. falciparum in erythrocytes, SYBR Green DNA, 72 h; series mostly up to 28.7 µM
Summary of the method: as §1

Chain of Ubiquitin carboxyl-terminal hydrolase 1 (Homo sapiens) (O94782 whole entry, looked up): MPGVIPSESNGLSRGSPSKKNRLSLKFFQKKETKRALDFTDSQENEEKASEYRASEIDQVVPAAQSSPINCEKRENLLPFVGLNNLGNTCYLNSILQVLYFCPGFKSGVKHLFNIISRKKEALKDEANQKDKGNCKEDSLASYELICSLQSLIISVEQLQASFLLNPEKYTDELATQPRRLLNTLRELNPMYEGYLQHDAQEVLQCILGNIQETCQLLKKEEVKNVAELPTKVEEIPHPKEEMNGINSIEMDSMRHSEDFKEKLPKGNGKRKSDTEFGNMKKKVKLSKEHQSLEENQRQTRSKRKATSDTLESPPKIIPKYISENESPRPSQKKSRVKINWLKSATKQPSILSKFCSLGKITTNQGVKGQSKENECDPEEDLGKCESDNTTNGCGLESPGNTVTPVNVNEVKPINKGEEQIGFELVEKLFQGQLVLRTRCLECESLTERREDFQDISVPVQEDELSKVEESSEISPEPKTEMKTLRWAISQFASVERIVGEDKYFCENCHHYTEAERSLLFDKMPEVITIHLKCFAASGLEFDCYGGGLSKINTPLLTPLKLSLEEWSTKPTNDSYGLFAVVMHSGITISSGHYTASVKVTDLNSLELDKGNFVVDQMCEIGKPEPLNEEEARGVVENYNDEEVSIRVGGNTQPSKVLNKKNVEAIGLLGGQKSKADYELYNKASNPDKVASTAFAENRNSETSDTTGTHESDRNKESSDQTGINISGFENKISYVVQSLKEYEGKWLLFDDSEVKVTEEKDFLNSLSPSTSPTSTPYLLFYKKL
Chain of 3',5'-cyclic-AMP phosphodiesterase 4B (Homo sapiens) (Q07343 whole entry, looked up): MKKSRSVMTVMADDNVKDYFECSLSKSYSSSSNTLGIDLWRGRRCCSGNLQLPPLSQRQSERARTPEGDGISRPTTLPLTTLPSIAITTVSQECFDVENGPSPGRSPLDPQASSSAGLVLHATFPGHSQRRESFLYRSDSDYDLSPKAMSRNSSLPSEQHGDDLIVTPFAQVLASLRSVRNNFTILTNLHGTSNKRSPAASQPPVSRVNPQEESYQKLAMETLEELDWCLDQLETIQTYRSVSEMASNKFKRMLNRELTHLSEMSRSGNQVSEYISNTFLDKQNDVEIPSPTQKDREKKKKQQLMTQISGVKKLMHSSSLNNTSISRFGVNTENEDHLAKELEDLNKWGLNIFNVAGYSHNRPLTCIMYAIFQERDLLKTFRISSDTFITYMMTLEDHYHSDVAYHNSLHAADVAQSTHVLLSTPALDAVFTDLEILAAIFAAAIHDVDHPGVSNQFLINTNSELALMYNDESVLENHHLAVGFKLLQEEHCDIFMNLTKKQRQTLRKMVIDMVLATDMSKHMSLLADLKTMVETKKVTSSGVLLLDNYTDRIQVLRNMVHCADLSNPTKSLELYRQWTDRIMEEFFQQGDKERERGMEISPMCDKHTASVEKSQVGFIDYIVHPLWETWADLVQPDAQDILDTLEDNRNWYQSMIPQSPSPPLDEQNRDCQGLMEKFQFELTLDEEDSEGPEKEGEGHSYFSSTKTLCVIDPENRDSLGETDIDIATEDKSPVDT
Chain of DNA dC->dU-editing enzyme APOBEC-3G (Homo sapiens) (Q9HC16 whole entry, looked up): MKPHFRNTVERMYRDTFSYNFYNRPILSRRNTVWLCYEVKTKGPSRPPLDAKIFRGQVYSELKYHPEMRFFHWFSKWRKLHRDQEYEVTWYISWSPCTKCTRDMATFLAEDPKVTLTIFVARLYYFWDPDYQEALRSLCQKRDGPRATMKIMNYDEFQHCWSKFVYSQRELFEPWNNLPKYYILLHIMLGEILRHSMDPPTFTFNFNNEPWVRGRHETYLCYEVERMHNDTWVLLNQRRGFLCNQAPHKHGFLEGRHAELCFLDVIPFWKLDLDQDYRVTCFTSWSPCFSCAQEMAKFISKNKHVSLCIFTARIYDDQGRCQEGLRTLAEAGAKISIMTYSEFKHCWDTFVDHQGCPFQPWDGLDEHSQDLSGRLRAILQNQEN
Chain of Luciferin 4-monooxygenase (Photinus pyralis) (P08659 whole entry, looked up): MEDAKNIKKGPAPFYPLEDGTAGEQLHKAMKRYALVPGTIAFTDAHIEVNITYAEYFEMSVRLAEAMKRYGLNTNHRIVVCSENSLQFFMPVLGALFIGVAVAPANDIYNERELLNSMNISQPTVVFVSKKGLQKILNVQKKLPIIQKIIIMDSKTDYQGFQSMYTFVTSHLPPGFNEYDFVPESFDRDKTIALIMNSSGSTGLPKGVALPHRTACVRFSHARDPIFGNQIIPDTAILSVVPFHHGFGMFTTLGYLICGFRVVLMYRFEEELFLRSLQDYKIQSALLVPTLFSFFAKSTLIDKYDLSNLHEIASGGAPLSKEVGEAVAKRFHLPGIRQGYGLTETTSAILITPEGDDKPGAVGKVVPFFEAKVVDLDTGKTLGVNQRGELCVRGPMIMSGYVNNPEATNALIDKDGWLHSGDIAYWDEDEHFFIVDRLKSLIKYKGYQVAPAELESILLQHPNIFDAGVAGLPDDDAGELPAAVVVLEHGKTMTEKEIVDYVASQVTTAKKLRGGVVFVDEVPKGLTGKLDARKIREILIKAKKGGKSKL
Chain of Lysosomal acid glucosylceramidase (Homo sapiens) (P04062 whole entry, looked up): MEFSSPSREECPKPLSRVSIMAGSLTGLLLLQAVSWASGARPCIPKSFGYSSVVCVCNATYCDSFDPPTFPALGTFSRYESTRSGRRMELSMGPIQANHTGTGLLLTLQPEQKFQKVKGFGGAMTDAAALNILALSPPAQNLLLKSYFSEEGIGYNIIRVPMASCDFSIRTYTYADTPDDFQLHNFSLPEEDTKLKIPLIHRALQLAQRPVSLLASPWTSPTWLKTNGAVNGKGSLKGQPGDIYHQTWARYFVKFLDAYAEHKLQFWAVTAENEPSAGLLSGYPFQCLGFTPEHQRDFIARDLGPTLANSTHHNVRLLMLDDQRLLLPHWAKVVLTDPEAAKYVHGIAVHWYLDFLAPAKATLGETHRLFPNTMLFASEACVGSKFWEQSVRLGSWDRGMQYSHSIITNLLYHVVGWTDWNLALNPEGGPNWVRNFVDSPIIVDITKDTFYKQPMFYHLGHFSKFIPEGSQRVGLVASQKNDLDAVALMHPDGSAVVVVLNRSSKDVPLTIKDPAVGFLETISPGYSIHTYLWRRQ
Chain of ATP-dependent 6-phosphofructokinase (Trypanosoma brucei brucei) (O15648 whole entry, looked up): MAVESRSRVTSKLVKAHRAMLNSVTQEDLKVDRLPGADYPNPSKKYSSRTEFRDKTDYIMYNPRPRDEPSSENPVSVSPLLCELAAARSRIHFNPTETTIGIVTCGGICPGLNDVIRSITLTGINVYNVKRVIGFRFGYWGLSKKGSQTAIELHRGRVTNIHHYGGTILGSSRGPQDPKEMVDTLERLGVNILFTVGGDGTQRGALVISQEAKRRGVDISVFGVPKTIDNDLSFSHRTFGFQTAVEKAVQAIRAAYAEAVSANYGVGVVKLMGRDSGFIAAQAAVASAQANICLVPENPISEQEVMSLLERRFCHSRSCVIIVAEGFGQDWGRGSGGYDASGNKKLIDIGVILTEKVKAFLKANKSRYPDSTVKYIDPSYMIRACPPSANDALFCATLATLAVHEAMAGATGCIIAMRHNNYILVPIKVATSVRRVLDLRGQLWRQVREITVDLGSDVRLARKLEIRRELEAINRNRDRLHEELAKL

COC(=O)[C@@H]1[C@@H]2C[C@H]3c4[nH]c5ccccc5c4CCN3C[C@@H]2CC[C@@H]1O
inactive: Potency [1] > 11.4 µM | activity change, negative = inhibition ([2]; at 7.69 µM (top of the series)) -0.0828% | activity change, negative = inhibition ([2]; at 17.2 µM (top of the series)) 0.544% and 5.73% and 0.793% | activity change, negative = inhibition ([3]; at 7.69 µM (top of the series)) -0.996% | activity change, negative = inhibition ([3]; at 17.2 µM (top of the series)) -15% and 0.703% and 5.17% | activity, negative = inhibition ([4]; at 7.69 µM (top of the series)) 0.353% | activity, negative = inhibition ([4]; at 17.2 µM (top of the series)) 5.5% and -1.53% and 0.108% | Potency [5] | Potency [6] | activity change, negative = inhibition ([7]; at 25.7 µM (top of the series)) 1.23% and -2.04% and -1.29% | outcome [8] | Potency [9] | Potency [10] | Potency [11] | outcome [12] | Potency [13] | Potency [14] | Potency [15] | Potency [16] | activity, negative = inhibition ([17]; parasite line A) 13.9% | activity, negative = inhibition ([17]; parasite line B) -2.77% | Potency [18] | Potency [19] | Potency [20] | Potency [21] | Potency [22] | Potency [23] | Potency [24] | Potency [25] | Potency [26] | Potency [27] | Potency [28] | Potency [29] | Potency [30] | Potency [31] | Potency [32] | Potency [33] | Potency [34]
-5.31% and -9.47% and 16%: max response ([7]; measured here: cell count channel max response)
-5.26% and -13% and 13.4%: max response ([7]; measured here: lipid channel max response)
